Reference: PubChem BioAssay AID463173 (ICCB-Longwood Screening Facility, Harvard Medical School, 2010)
In all, about 52,000 compounds went through this assay and about 1,700 (3.3%) were called active. The entries come from a sample that favours actives as a whole. Unmarked numbers belong to inactive results. Rule as the data show it: active = survival mostly below about 52% (no sharp cut-off); inactive = mostly above about 56%.

tested on: Wild type; experiment: S. aureus survival, RN4220 and DeltatarO strains – OD600, teichoic acid synthesis inhibitors, primary screen (AID 463173); conditions: S. aureus RN4220 wild type/DeltatarO growth, OD600, 18 h, hits give low values, screened at 18.75 µg/mL (by protocol)

| Structure (SMILES) | survival |
| --- | --- |
| CCn1c2ccccc2c2cc(NC(=O)COc3ccc(C)cc3C)ccc21 | 8% (active) |
| Cc1cccn2c(=O)c3cc(C(=O)Nc4ccc(Cl)c(Cl)c4)sc3nc12 | 71% |
| CCc1ccccc1NC(=O)CN1C(=O)CCSc2ccc(S(=O)(=O)N3CCCC3)cc21 | 124% |
| COC(=O)c1cc2oc(C)cc2n1Cc1ccccc1Cl | -2% (active) |
| CCOc1ccccc1CNC(=O)CN1C(=O)CCn2nc(-c3cn(C)c4ccccc34)cc21 | 87% |
| Cn1cc(S(=O)(=O)c2ccccc2)c(=O)c2cc(F)c(N3CCN(c4ccccc4)CC3)cc21 | 135% |
| CCOC(=O)c1c(NC(=O)c2ccc(C)c(C)c2)sc2c1CCCCC2 | 0% (active) |
| Fc1ccc(Br)cc1C1C=C(c2ccc(Br)cc2)Nc2nnnn21 (configuration not stated) | 81% |
| CCn1c(CN2CCOCC2)nc2cc(NC(=O)c3ccc([N+](=O)[O-])cc3)ccc21 | 90% |
| COc1ccc(Cl)cc1NC(=O)c1c(NCc2ccc(C)o2)sc2c1CCCCC2 | 80% |
| Cc1cc2c(cc1S(=O)(=O)N(C)CC(=O)Nc1cccc(C#N)c1)OCC(=O)N2 | -4% (active) |
| CN(C)c1ccc(CNC(=O)c2cc3cc(S(=O)(=O)N4CCCCC4)ccc3n2C)cc1 | 0% (active) |
| CCN(CCCNC(=O)c1cc2c(Cl)nc3ccccc3c2s1)Cc1ccccc1 | 96% |
| CCc1nc(-c2cc(S(=O)(=O)N3CCN(c4ccccc4OC)CC3)ccc2OC)no1 | 69% |
| COc1ccc(N(CC(=O)N2CCN(c3cccc(Cl)c3)CC2)S(=O)(=O)c2c(C)noc2C)cc1 | 84% |
| CC1CN(C(=O)CCC(=O)NCc2ccccc2)c2cc(Cl)ccc2O1 (configuration not stated) | 92% |
| COc1ccccc1CNC(=O)c1oc2ccc3c(c2c1C)C(=O)CC(C)(C)O3 | 59% |
| Cn1c(-c2cccc(Br)c2)cnc1NCc1cccc(F)c1 | 27% |
| Cc1cc(C)cc(N2C(=O)N(Cc3cc(=O)n4ccccc4n3)c3ccccc3S2(=O)=O)c1 | 127% |
| Fc1ccc(-c2cn3cc(Cc4ccccc4Cl)sc3n2)cc1 | 53% |
| CN(C)C(=O)c1c(NC(=O)c2ccccc2F)sc2c1CCCC2 | 82% |
| CCOc1ccccc1CNC(=O)CCn1ccc2cc(S(=O)(=O)N3CCC(C)CC3)ccc21 | 69% |
| CCOC(=O)c1cnc2c(C)cc(C)cc2c1Nc1ccc(OCc2ccccc2)cc1 | 11% (active) |

| Structure (SMILES) | survival |
| --- | --- |
| FC(F)(F)c1cc(-c2ccccc2)nc2cc(-c3ccccc3)nn12 | 75% |
| COc1ccc(OC)c2sc(N3CCN(C(=O)c4ccco4)CC3)nc12 | 76% |
| COc1ccc(NC(=O)c2ccco2)cc1NC(=O)COc1cc(C)ccc1C(C)C | 85% |
| O=C(Nc1c(C(=O)N2CCOCC2)cnn1-c1ccccc1)c1ccccc1F | 104% |
| CCOC(=O)c1cnc2cc(C(F)(F)F)ccc2c1Nc1cc(C)ccc1OC | 67% |
| CCCCC(=O)Oc1ccc2oc(-c3ccc(OC)cc3)cc(=O)c2c1 | 69% |
| CC1CCN(S(=O)(=O)c2ccc3c(ccc(=O)n3CC(=O)NCc3ccccc3)c2)CC1 | 22% |
| COc1ccccc1CNC(=O)CN1C(=O)c2cccnc2Oc2ccccc21 | 64% |
| COc1ccc(NC(=O)c2cc3c(=O)n(Cc4cccs4)ccc3nc2C)cc1 | 59% |
| Cc1ccc(Cl)cc1N1CCN(C(=O)c2ccc3c(Cl)c4c(nc3c2)CCCC4)CC1 | 29% |
| O=C(NCCCc1ccccc1)c1nn(-c2ccccc2F)nc1CO | 89% |
| COc1ccccc1NC(=O)c1oc2ccccc2c1NC(=O)c1c(F)cccc1F | 60% |
| COc1cccc(/C=N/NC(=O)COc2c(C)cccc2C)c1O | 113% |
| CN(C)c1ccc(C(CNS(=O)(=O)c2ccc(F)cc2)N2CCOCC2)cc1 (configuration not stated) | 83% |
| O=C(Nc1ccc2nc3n(c(=O)c2c1)CCCCC3)C(=O)Nc1ccccc1F | 69% |
| O=C1CC(c2ccccc2C(F)(F)F)c2c(c3ccccc3[nH]c2=O)O1 (configuration not stated) | 69% |
| O=C(Nc1ccc(F)c(F)c1)C1CCCN1S(=O)(=O)c1cccc2nsnc12 (configuration not stated) | 77% |
| Cc1ccc2nc(SCc3nc(-c4ccc(Cl)cc4)no3)[nH]c2c1 | -4% (active) |
| NS(=O)(=O)c1ccc(Nc2nc3nonc3nc2Nc2ccc(S(N)(=O)=O)cc2)cc1 | 109% |
| Cc1ccc(-n2ncc3c(NC(C)c4ccccc4)ncnc32)cc1 (configuration not stated) | 73% |
| Cc1c(-c2ccccc2)c(=O)oc2ccc(OC(=O)N3CCOCC3)cc12 | 78% |
| Cc1cccc(-c2nnc(SCC(=O)N3CCCc4ccccc43)o2)c1 | 5% (active) |
| COc1ccc(OCc2nc(-c3ccc(OC)c(OC)c3)no2)cc1 | 70% |

| Structure (SMILES) | survival |
| --- | --- |
| Cc1coc2c(C)c3oc(=O)c(CCC(=O)NCCc4ccccc4)c(C)c3cc12 | 84% |
| CCN1CCN(C(c2ccc(OC)cc2)c2c(O)cc(C)n(Cc3ccco3)c2=O)CC1 (configuration not stated) | 71% |
| O=C(c1ccc2c(Cl)c3c(nc2c1)CCCC3)N1CCN(c2ccc(Cl)cc2)CC1 | 90% |
| Cc1ccccc1CSCc1ccc(C(=O)NCCc2ccccc2)o1 | 77% |
| COc1ccccc1NC(=O)c1cc2c(-c3ccccc3)nn(-c3ccccc3)c2s1 | 77% |
| CCc1cccc(C)c1NC(=O)CN1CCCN(Cc2ccc(C)cc2)S1(=O)=O | 0% (active) |
| CCC(CC)C(=O)N1c2ccccc2C(C)(c2ccccc2)CC1(C)C (configuration not stated) | -2% (active) |
| Cc1ccccc1-c1nc(NC(=O)CSc2ncnc3sc4c(c23)CCCC4)ns1 | 88% |
| CCn1c(C(=O)NCc2cc(Br)ccc2OC)cc2oc3ccccc3c21 | 78% |
| COc1ccc(CNC(=O)C(CC(C)C)N2Cc3ccccc3C2=O)cc1 (configuration not stated) | 134% |
| COc1ccccc1C(=O)NCCSc1c(C)[nH]c2ccccc12 | 52% |
| CCOC(=O)CCc1c(C)nc2c(-c3ccccc3)c(C)[nH]n2c1=O | 74% |
| COc1ccc(OC)c(NC(=O)Cc2c(C(=O)O)n(C)c3ccc(C)cc23)c1 | 88% |
| Fc1cccc(-c2nnn3c2nc(NC2CCCCC2)c2ccccc23)c1 | 85% |
| O=C(Nc1ccc2nc(C3CC3)n(Cc3ccccc3)c(=O)c2c1)C1CC1 | 104% |
| CCn1cc(C(=O)NCCCN(CC(C)C)CC(C)C)c(=O)c2cc(S(=O)(=O)N3CCc4ccccc4C3)ccc21 | 80% |
| COC(=O)c1cc2oc(C)cc2n1Cc1c(C)cc(C)cc1C | 33% |
| Cc1ccc(-n2c(C)cc(CO)c2C)cc1 | 100% |
| CC(C)c1ccc2oc(-c3cc(NC(=O)c4cccnc4)ccc3Cl)nc2c1 | 1% (active) |
| COc1ccc(OC)c(C2NC(=O)NC(C)=C2C(=O)Nc2ccc(F)cc2)c1 (configuration not stated) | 81% |
| CCCN(CCC)CCCNC(=O)C1CCC(CNS(=O)(=O)c2ccc(NC(C)=O)cc2)CC1 (configuration not stated) | 66% |
| O=C(NCc1ccncc1)C1CCN(S(=O)(=O)c2ccccc2)CC1 | 109% |
| CCn1c(C(=O)NCc2ccc(F)cc2)cc2oc3ccccc3c21 | 115% |

| Structure (SMILES) | survival |
| --- | --- |
| CCn1ccc2c(OCC(=O)Nc3ccccc3C)cccc2c1=O | 0% (active) |
| Cc1cc(C)n(C(=O)CNc2ccccc2Cl)n1 | 103% |
| CC1CCN(C(=O)c2cc(-c3cccc(Cl)c3)on2)CC1 | -15% (active) |
| CCCN(CCC)CC(O)Cn1cc(/C=C/C(=O)c2ccc(OC)cc2)c2ccccc21 (configuration not stated) | 1% (active) |
| COc1ccc(-c2cc(-c3ccccc3)nc(SCC(=O)Nc3ccccc3C)c2C#N)cc1 | 70% |
| CCOC(=O)c1ccc(Nc2nc3nonc3nc2NCc2ccco2)cc1 | 35% |
| Cc1ccc(NS(=O)(=O)c2ccc3[nH]c4c(c3c2)CCCCC4)cc1 | 84% |
| Cc1ccc(Cn2c(CNC(=O)CCc3ccccc3)nc3cccnc32)cc1 | 99% |
| CC(C)CCNC(=O)C(=O)Nc1c2c(nn1-c1ccccc1)CS(=O)(=O)C2 | 90% |
| O=C(Nc1nnc(C(F)(F)F)s1)c1ccccc1 | 74% |
| Cc1ccc(CN2COc3c(Cl)cc4c(-c5ccccc5)cc(=O)oc4c3C2)cc1 | 87% |
| N=c1nc(N)nc2n1NC(c1ccc(F)cc1)=CS2 | 108% |
| COc1ccc(C(=O)c2c(N)c(C(=O)Nc3cccc(OC)c3)c3ccccn23)cc1 | 95% |
| COc1ccc(S(=O)(=O)N(Cc2ccccc2)Cc2nc3ccccc3c(=O)[nH]2)cc1 | 113% |
| Cc1ccc(S(=O)Cc2nc(-c3ccc(C(=O)NCc4cccc(C)c4)cc3)oc2C)cc1 (configuration not stated) | 99% |
| COc1ccccc1NC(=O)C1=C(C)Nc2c(C(=O)Nc3ccc(C)cc3)cnn2C1c1cccc(OC)c1OC (configuration not stated) | 14% (active) |
| CCOc1ccc(-c2cc3nc(C4CCN(C(=O)OC(C)(C)C)CC4)c(C(=O)Nc4ccc(C)c(F)c4)cn3n2)cc1 | 86% |
| COc1ccc(-c2nn(-c3ccccc3)cc2C(=O)Nc2ccccc2OC)cc1 | 3% (active) |
| Cc1nc2nc(SCC(=O)NCCc3ccc(Cl)cc3)nn2c(C)c1Cc1ccccc1Cl | 80% |
| Cc1ccccc1OCC(=O)N1CCC(c2nc3ccccc3s2)CC1 | 65% |
| CCS(=O)(=O)NCCc1csc2nc(-c3ccc(C)cc3)nn12 | 59% |
| Cc1cccc(NC(=O)c2c(NC(=O)C(F)(F)F)sc3c2CCCCC3)c1 | -3% (active) |
| Cn1c(=O)n(-c2cccc(Cl)c2)c(=O)c2sc3ccccc3c21 | 71% |
